These results are taken from PubChem BioAssay.

Test [1] deals with Plasmodium falciparum Sir2 (PF13_0152, Sir2A). Description: Plasmodium falciparum Sir2A binding compounds – biochemical, small-molecule microarray, 635 nm fluorescence, primary screen (AID 1098).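 Note: score merges spot fluorescence intensity with its signal-to-noise ratio.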 The following applies: fluorescence 635 nm, higher = more signal.
Test [2] is described as follows: probe aDKK1 binding to arrayed compounds – biochemical, biotinylated probe, 635/667 nm fluorescence, primary screen (AID 1099).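 Note: score merges 667nm spot fluorescence with signal to noise across triplicate slides.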 The following applies: small-molecule microarray, higher = more signal.
The nature of test [3]: probe aCHRDL2 binding to arrayed compounds – biochemical, biotinylated probe, 635/667 nm fluorescence, primary screen (AID 1100). The following applies: small-molecule microarray, higher = more signal.
The nature of test [4]: change in splice reporter luminescence, either direction, cell-based, HEK293, spliceosome inhibition project, primary screen (AID 1101).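 Note: HEK293 cells carrying a splicing-competent luciferase reporter gene; test concentration not given here.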 The following applies: HEK293 splicing luciferase reporter, 24 h, higher = more signal, called active from +8 up or from −8 down.
The target of test [5] is Fibroblast growth factor 10 (Homo sapiens) (UniProt O15520). Description: compounds binding fibroblast growth factor 10 – biochemical, small-molecule microarray, 635 nm fluorescence, primary screen (AID 1102). The following applies: FGF10 binding, fluorescence 635 nm, higher = more signal.
The subject of test [6] is glycogen synthase kinase-3 (GSK3A per assay name; protocol says GSK3B). The test is described as follows: compounds binding glycogen synthase kinase-3 – biochemical, small-molecule microarray, 635 nm fluorescence, GSK3A, primary screen (AID 1103). Note: the record names both GSK3A and GSK3B. The following applies: fluorescence 635 nm, higher = more signal.
Test [7] addresses Epidermal growth factor receptor (Homo sapiens) (UniProt P00533). Description: compounds binding epidermal growth factor receptor – biochemical, small-molecule microarray, 635 nm fluorescence, primary screen (AID 1104).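 Note: score merges 667 nm emission intensity with spot signal to noise over triplicate slides.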 The following applies: EGFR binding, higher = more signal.
The target in test [8] is Follistatin-related protein 3 (Homo sapiens) (UniProt O95633). The test is described as follows: compounds binding follistatin-related protein 3 – biochemical, small-molecule microarray, 635 nm fluorescence, primary screen (AID 1105).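 Note: score merges emission near 667 nm and signal to noise per printed spot across three slides.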 The following applies: FSTL3 binding, higher = more signal.
Test [9] concerns the target Dickkopf-related protein 1 (Homo sapiens) (UniProt O94907). Description: small molecules binding DKK1 protein – biochemical, small-molecule microarray, 635 nm fluorescence scan, primary screen (AID 1106).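 Note: score merges emission near 667 nm with signal to noise over three replicate slides.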 The following applies: higher = more signal.
The subject of test [10] is Inhibin beta A chain (activin A). The test is described as follows: small molecules binding activin A – biochemical, small-molecule microarray, 635 nm fluorescence scan, primary screen (AID 1107).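 Note: mouse activin A protein probed at 4.33 µg/mL on printed slides; score merges bound-protein fluorescence near 667 nm with spot signal-to-noise.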 The following applies: INHBA, higher = more signal.
In test [11] the test system is Human papillomavirus type 1a protein E7 (residues 44-93). The test is described as follows: small molecules binding HPV E7 44-93 – biochemical, small-molecule microarray, residues 44-93, 635 nm fluorescence, primary screen (AID 1108).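 Note: E7 fragment applied at 1 µg/mL in TBST for 1 h at 4 C; score combines spot fluorescence with its signal to noise ratio.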 Conditions: fluorescence 635 nm, higher = more signal.
A short description of test [12]: hepatitis C replication reporter changes, two-sided – Huh7 cells, luciferase reporter, HCV replication inhibitor project, primary screen (AID 1109).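 Note: huh7 hepatoma cells harbouring a luciferase neomycin HCV replicon reporter; luciferase luminescence as measure of HCV replicon replication; test concentration not given here.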 Conditions: Huh7 HCV replicon luciferase reporter, 48 h; higher = more signal. On the technique in general: Reporter assays use an easily measured gene product as a stand-in for the process of interest.
Test [13] has as its target Left-right determination factor 2 (Homo sapiens) (UniProt O00292). The test is described as follows: small molecules binding LEFTY2 protein – biochemical, small-molecule microarray, 635 nm fluorescence scan, primary screen (AID 1110). Conditions: higher = more signal.
The target of test [14] is Calmodulin-1 (Homo sapiens) (UniProt P0DP23). Description: small molecules binding calmodulin-1 with EGTA – biochemical, small-molecule microarray, Cy5-labelled CALM1, profiling panel (AID 1111).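 Note: labelled calmodulin applied in Tris saline Tween buffer holding calcium plus EGTA and DTT.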 Conditions: Cy5-CALM1 binding fluorescence, higher = more signal.
For test [15] the target is unchanged. The test is described as follows: small molecules binding Ca-loaded calmodulin-1 – biochemical, small-molecule microarray, Cy5-labelled CALM1, plus calcium, artefact control for SMM control-protein annotation, profiling panel (AID 1112).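 Note: score merges spot fluorescence with signal to noise from triplicate slides.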 The following applies: Cy5-CALM1 binding fluorescence, higher = more signal.
Test [16] is described as follows: probe aWnt5a binding to arrayed compounds – biochemical, biotinylated probe, 635/667 nm fluorescence, primary screen (AID 1113).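 Note: score merges 667 nm fluorescence intensity with signal-to-noise per printed feature.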 Conditions: small-molecule microarray, higher = more signal.
Test [17] is described as follows: probe aShh binding to arrayed compounds – biochemical, biotinylated probe, 635/667 nm fluorescence, primary screen (AID 1114).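 Note: probe is biotin-labelled aShh protein from a stem cell growth factor screen; measures binding of labelled protein to compounds printed on the slide; score merges feature fluorescence at 667 nm with signal-to-noise.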 Conditions: small-molecule microarray, higher = more signal.
Test [18] is described as follows: probe aNog binding to arrayed compounds – biochemical, biotinylated probe, 635/667 nm fluorescence, primary screen (AID 1115).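 Note: probe is biotinylated aNog protein used at 0.15 µg/mL for 1 h at 4 C; z-score combines 667 nm fluorescence of each spot with its signal to noise.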 The following applies: small-molecule microarray, higher = more signal.
Test [19] has as its target Torsin-1A-interacting protein 1 (Homo sapiens) (UniProt Q5JTV8). Description: compound microarray binding of lysate hLAP1 – cell lysate, small-molecule microarray, COS7 lysate, 635/667 nm fluorescence, primary screen (AID 1116). The following applies: 635 nm fluorescence, higher = more signal.
The target of test [20] is Alpha-bungarotoxin (Bungarus multicinctus) (UniProt P60615). The test is described as follows: compounds binding labelled alpha-BTX control protein – biochemical, small-molecule microarray, Alexa647 label, 635/667 nm fluorescence, artefact control for SMM control protein annotation, profiling panel (AID 1117). Conditions: alpha-BTX-A647 binding fluorescence, higher = more signal.

The source made the active and inactive calls.

Chain of Follistatin-related protein 3 (Homo sapiens) (O95633 whole entry, looked up): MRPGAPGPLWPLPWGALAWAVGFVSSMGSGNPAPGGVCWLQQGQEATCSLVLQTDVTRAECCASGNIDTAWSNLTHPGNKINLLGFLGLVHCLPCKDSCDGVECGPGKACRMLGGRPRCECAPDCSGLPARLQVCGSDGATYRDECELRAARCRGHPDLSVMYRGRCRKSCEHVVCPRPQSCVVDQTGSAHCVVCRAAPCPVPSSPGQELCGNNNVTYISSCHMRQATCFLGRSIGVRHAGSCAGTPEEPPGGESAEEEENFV
Chain of Epidermal growth factor receptor (Homo sapiens) (P00533 whole entry, looked up): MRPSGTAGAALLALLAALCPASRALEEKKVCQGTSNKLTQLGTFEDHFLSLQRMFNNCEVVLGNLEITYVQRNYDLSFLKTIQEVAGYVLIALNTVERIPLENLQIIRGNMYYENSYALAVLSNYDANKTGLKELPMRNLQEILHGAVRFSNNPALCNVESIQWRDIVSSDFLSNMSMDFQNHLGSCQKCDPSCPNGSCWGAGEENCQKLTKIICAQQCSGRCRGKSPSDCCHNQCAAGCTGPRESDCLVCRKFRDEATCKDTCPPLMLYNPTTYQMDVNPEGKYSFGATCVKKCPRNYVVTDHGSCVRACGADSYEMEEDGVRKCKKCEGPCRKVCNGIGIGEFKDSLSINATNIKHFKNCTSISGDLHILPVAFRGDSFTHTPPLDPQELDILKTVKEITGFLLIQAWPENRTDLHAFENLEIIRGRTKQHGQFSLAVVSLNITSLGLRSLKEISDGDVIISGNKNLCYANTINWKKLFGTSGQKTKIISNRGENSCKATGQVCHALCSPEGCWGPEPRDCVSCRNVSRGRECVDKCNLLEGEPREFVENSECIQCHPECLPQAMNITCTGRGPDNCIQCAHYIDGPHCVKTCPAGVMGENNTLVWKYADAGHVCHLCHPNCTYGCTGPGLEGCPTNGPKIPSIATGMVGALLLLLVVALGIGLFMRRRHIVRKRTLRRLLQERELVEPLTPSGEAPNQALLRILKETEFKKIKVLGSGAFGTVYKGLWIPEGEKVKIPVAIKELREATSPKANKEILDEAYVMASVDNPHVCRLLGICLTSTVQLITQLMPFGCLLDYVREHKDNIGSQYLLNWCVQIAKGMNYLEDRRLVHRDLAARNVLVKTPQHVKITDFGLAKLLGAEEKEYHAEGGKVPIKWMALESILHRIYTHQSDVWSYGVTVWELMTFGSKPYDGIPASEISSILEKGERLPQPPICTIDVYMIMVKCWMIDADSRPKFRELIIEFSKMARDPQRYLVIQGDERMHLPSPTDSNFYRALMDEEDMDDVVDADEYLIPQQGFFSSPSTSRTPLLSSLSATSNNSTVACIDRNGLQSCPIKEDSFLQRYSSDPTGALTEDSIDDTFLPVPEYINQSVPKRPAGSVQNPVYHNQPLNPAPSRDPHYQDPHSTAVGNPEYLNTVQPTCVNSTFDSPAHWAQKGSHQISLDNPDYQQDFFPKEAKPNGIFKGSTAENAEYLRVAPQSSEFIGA
Chain of Alpha-bungarotoxin (Bungarus multicinctus) (P60615 whole entry, looked up): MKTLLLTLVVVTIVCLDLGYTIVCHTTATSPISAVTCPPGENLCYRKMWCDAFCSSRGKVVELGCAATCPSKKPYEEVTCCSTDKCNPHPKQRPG
Chain of Torsin-1A-interacting protein 1 (Homo sapiens) (Q5JTV8 whole entry, looked up): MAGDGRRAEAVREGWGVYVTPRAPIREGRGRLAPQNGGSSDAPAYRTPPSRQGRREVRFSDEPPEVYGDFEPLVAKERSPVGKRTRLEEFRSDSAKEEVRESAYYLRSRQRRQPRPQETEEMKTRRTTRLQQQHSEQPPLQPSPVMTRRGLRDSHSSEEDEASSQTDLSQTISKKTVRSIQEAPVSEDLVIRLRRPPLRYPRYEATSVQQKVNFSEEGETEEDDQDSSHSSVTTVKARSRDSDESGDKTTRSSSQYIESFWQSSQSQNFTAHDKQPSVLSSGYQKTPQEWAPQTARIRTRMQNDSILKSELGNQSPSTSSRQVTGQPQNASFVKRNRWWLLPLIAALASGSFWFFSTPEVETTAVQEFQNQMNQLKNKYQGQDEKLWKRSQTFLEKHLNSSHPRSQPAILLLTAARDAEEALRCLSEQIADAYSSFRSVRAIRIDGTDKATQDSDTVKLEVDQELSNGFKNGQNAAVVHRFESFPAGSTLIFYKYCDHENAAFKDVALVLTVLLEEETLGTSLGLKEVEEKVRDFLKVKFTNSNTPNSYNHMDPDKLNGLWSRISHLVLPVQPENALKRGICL
Chain of Left-right determination factor 2 (Homo sapiens) (O00292 whole entry, looked up): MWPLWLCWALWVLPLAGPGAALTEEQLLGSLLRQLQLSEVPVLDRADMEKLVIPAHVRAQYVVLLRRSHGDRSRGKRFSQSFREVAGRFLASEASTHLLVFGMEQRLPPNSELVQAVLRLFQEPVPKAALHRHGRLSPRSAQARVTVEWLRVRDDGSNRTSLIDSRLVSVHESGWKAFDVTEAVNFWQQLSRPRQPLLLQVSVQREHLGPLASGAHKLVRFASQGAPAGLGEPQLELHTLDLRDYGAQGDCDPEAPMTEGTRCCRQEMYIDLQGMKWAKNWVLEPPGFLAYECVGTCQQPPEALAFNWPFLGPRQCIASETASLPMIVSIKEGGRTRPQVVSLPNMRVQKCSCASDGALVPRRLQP
Chain of Dickkopf-related protein 1 (Homo sapiens) (O94907 whole entry, looked up): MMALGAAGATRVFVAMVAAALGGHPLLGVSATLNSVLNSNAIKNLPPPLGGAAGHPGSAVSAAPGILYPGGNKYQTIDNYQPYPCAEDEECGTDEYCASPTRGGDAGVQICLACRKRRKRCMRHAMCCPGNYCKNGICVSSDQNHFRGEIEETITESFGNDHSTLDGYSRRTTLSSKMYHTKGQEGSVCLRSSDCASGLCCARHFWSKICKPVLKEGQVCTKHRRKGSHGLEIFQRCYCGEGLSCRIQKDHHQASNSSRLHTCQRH
Chain of Fibroblast growth factor 10 (Homo sapiens) (O15520 whole entry, looked up): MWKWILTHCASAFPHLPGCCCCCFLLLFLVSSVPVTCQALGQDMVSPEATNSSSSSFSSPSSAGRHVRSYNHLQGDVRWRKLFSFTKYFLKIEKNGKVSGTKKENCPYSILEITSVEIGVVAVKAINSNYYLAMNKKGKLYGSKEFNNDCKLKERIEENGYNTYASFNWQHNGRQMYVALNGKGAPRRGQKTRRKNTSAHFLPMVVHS

As to `CC(CO)N1C(=O)[C@@H]2C3C(=O)OCCC/C=C\[C@H]3OC23C=CCN(c2ccc4ccccc4c2)C(=O)[C@@H]13` (stereo not given in full), the composite z-score in test [1] was 0.0726; in test [2], -0.146; in test [3], 0.128; in test [5], -1.01; in test [6], -0.974; in test [7], -1.04. Besides, the composite z-score in [8] was -0.718; in test [9], -1.17; in test [10], -0.107; in test [11], -0.711; in test [13] it was -1.22; in [14], 0.0827. Besides, the composite z-score is -0.0356 in test [15]; -0.127 in test [16]; -0.273 in [17]; -0.0675 in [18]; 1.19 in test [19]; 0.169 in [20]. Also, the z-score in test [4] was -0.317 (inactive); in test [12], 0.793.

`CCCCC=C[C@@H](NC(=O)Oc1cccc(C(F)(F)F)c1)c1ccccc1`: the composite z-score in test [1] was 0.495; in test [2] it was 1.45; in test [3] it was 0.879; in [5], 1.09; in test [6], 0.992; in test [7], 0.185. In addition, the composite z-score in [8] was 0.719; in test [9], -0.432; in test [10] it was 1.16; in test [11], 1.18; in [13] it was -0.143; in test [14], 1.85. Also, the composite z-score in test [15] came out at 1.11; in test [16] it was 1.04; in [17], 1.97; in [18] it was 0.59; in [19] it was 0.503; in test [20], 1.62. Also, the z-score in test [4] was -1.75 (inactive); in [12] it was -1.07.

On to `O=C(NCc1ccccc1)[C@@H]1c2ccccc2C(=O)N(CC23CC4CC(CC(C4)C2)C3)[C@H]1c1ccc(CO)cc1`, for which the composite z-score in test [1] was 1.6; in test [2] it was -0.654; in test [3], -0.524; in test [5], 0.971; in test [6] it was 1.31; in test [7] it was 0.603. The composite z-score in test [8] is 1.43; in test [9], 0.593; in test [10], 0.147; in [11], 1.36; in [13], 0.567; in test [14], 0.237. Further, the composite z-score in test [15] was -0.831; in test [16] it was -0.0957; in [17], -0.0337; in test [18], -0.584; in test [19] it was 0.575; in [20], 0.645. Besides, the z-score in test [4] is 0.152 (inactive); in test [12] it was -1.96.

Consider `O=C1[C@H]2C=C(Br)[C@H](C[C@@H]2OCCCCO)[C@@]12CO2`, for which the composite z-score was 1.02 in test [1]; -0.257 in test [2]; -0.504 in test [3]; 0.177 in test [5]; 0.0613 in [6]; 0.224 in test [7]. For the same molecule, the composite z-score was -0.0883 in test [8]; 0.438 in test [9]; 0.646 in [10]; -0.875 in test [11]; 0.307 in test [13]; -0.442 in test [14]. For the same molecule, the composite z-score is -1.04 in test [15]; -0.0944 in test [16]; 0.149 in [17]; 0.101 in test [18]; -0.272 in [19]; -0.032 in [20]. The z-score is -0.238 (inactive) in test [4] and -1.98 in [12].

`CN(C)CCCNC(=O)[C@@]1(C)c2ccccc2C(=O)N(Cc2cc(F)cc(C(F)(F)F)c2)[C@H]1c1ccc(CO)cc1`: the composite z-score in test [1] is 1.34; in test [2], -0.226; in [3] it was 0.682; in [5], -1.23; in test [6], -0.465; in test [7], -1.63. For the same molecule, the composite z-score in test [8] was -1.19; in test [9], -0.878; in test [10], 0.376; in test [11], -0.0947; in test [13], -1.66; in test [14] it was -0.483. The composite z-score is -0.643 in test [15]; -0.251 in [16]; 0.0121 in test [17]; 0.338 in test [18]; -0.94 in test [19]; 1.32 in [20]. The z-score in test [4] was -0.249 (inactive); in test [12] it was -1.8.
